# Measurements as given in PubChem BioAssay (NCATS).
# Results filed as inconclusive are left out. Entries that show only a call come without a potency. Activity calls are given as the source filed them. Calls follow the shape of the dose curve; as a rule, active = well fitted inhibition curve with a large enough effect; inconclusive = small, poorly fitted or top-dose-only effect; inactive = flat fitted curve, though single readings scatter. Peptide text beside a SMILES is read from it. * marks the point of attachment. βNA = c1ccc2cc(N*)ccc2c1; Cbz = O=C(OCc1ccccc1)*
# Target: Aldehyde dehydrogenase, mitochondrial (Homo sapiens) (UniProt P05091)
# Assay: qHTS for Inhibitors of the Aldehyde Dehydrogenase Family (ALDH2) Primary screen (AID 2061308); also: nearly all actives have a fitted effect of over 55% in size
# Details: ALDH2 enzyme inhibition qHTS, 1536-well; series mostly up to 56 µM
row,Compound,Potency
1,CSCC1OC(n2cnc3c(N)ncnc32)C(O)C1O (stereo not drawn),inactive
2,C[C@@H]1C[C@H](O)/C=C/[C@H](O)[C@@H](O)CC(=O)O1,inactive
3,O=C1NC2CCCCN2C12CCN(CCCN1c3ccccc3CCc3ccc(Cl)cc31)CC2 (stereo not drawn),inactive
4,CCOC(=O)c1cc(C#N)c(N2CCC(C(=O)NS(=O)(=O)Cc3ccccc3)CC2)nc1C,inactive
5,C=C(C)C1CCC2(C(=O)O)CCC3(C)C(CCC4C5(C)C(C=O)C(O)C(C)(C)C5CCC43C)C12 (stereo not drawn),inactive
6,CC[C@]12CCCN3CCc4c(n(c5ccccc45)C(=O)C1)[C@@H]32,inactive
7,C=C1CC[C@@H](O)[C@]2(C)C[C@H]3OC(=O)C(=C)[C@H]3CC12 (stereo partly drawn),inactive
8,CC1(C)C[C@@H]2[C@H](C1)[C@@]1(C)C[C@]13C(O)OC[C@]3(O)[C@H]2O (stereo partly drawn),inactive
9,CC(C)/C=C1\NC(=O)C(C(C)C)n2c1nc1c(c2=O)C=CC=CO1 (stereo not drawn),inactive
10,O=C(/C=C/c1ccc(O)cc1)OC[C@H]1O[C@@H](OC(=O)/C=C/c2ccccc2)[C@H](O)[C@@H](O)[C@@H]1O,inactive
11,O=C(Cc1ccccc1)OC[C@H]1O[C@H](O[C@H]2O[C@H](CO)[C@@H](O)[C@H](O)[C@H]2O)[C@H](O)[C@@H](O)[C@@H]1O,inactive
12,CC(C)CC(NC(=O)OCc1ccccc1)C(=O)NC(CC(C)C)C(=O)NC(CCC(=O)O)C(=O)Nc1ccc2ccccc2c1 (stereo not drawn) (Cbz-Leu-Leu-Glu-βNA; configuration not given here),inactive
13,COc1cc(C(CO)CO[C@@H]2O[C@H](CO)[C@@H](O)[C@H](O)[C@H]2O)ccc1O (stereo partly drawn),inactive
